Potency and affinity values are given separately. Activity calls are given as the source filed them. Entries that show only a call come without a potency. No rule for the calls is given here.
Biological target: Plasmodium falciparum protein kinase 6 (PK6, PF3D7_1337100) (UniProt Q8IDW1)
Assay: PfPK6 kinase inhibitors, biochemical, TCAMS library (AID 1159586)
Details: recombinant PfPK6, Kinase-Glo ATP depletion luminescence

Plasmodium falciparum protein kinase 6 (PK6, PF3D7_1337100), sequence (Q8IDW1 1-305): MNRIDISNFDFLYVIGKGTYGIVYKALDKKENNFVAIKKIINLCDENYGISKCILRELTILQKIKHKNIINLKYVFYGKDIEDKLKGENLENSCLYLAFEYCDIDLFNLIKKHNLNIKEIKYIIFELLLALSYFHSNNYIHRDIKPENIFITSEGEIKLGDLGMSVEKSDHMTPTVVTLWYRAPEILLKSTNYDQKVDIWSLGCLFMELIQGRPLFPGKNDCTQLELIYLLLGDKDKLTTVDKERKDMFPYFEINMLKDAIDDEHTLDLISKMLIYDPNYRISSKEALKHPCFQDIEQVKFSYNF

| Compound | outcome |
| --- | --- |
| COc1ccc2nccc(N3CCC(SCCNS(=O)(=O)c4ccc5c(c4)OCCO5)C3)c2n1 (stereo not given) | inactive |
| CCc1c(CCNCCCCCCNCCc2ccc([N+](=O)[O-])cc2)ccc(OC)c1OC | inactive |
| CCOC(=O)c1cnc2c(OC)cc(OC)c(Cl)c2c1Nc1ccccc1 | inactive |
| O=C(Nc1ccc(Cl)cc1)Nc1cccc(CCNCc2ccccc2)c1 | inactive |
| Nc1nc2c(ncn2OC[C@H]2COP(=O)(O)CO2)c(=O)[nH]1 | inactive |
| Fc1ccc(Nc2ccnc3cc(-c4cccc(CN5CCCCC5)c4)ccc23)c(Cl)c1 | inactive |
| COc1ccc(NC(=O)[C@H](CC(C)C)Nc2cc(C)nc(NCCc3cccs3)n2)cc1 | inactive |
| NC(=O)c1cccc(CNC(=O)NC[C@H]2CN(Cc3ccc(Cl)c(Cl)c3)CCO2)c1 | inactive |
| O=C(NC1CC1)c1ccc2cc(C(=O)N3Cc4ccccc4C(c4ccccc4)C3)ccc2c1 (stereo not given) | inactive |
| O=C(Nc1ccc(OC2CCN(Cc3ccc(F)cc3)CC2)c(Cl)c1)c1ccsc1 | inactive |
| CN(C)Cc1cc(Nc2ccnc3cc(Cl)ccc23)ccc1O | inactive |
| O=C(Cc1ccc(NC(=O)c2ccc(O)c(-c3ccc(Cl)c(Cl)c3)c2)cc1)NCc1cccc(C(F)(F)F)c1 | inactive |
| COc1ccc(CNC2CCN(C)CC2)cc1-c1ccc(S(=O)(=O)NCc2ccccc2)cc1 | inactive |
| CC(C)=CCc1c(-c2ccc(O)cc2O)oc2c3c(cc(O)c2c1=O)OC(C)(C)C=C3 | inactive |
| COc1ccc2ncc(F)c(NC(=O)C3CCC(NCc4cc5cc(F)cc(F)c5[nH]4)CC3)c2n1 (stereo not given) | inactive |

Reference: PubChem BioAssay
